Laboratory results from PubChem BioAssay (NCI).
Compounds without any hit were thinned out: in the full panel of roughly 83,000, 20% have a hit.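 Note: values are percent growth. 100 is the growth of untreated cells, values between 100 and 0 indicate rising inhibition; between -100 and 0 indicates cell death.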 Values without a mark were called inactive. The source made the active and inactive calls. Rule for the calls: active = growth percent below 10; inactive = the rest.

Tests used:
Experiment in all cases: NCI-60 one-dose screen, 48 h (100 = growth as untreated, 0 = no growth, -100 = all killed)
Conditions in all cases: 10 µM unless noted
[1] = system: SR leukemia
[2] = system: RPMI-8226 leukemia
[3] = system: OVCAR-8 ovarian
[4] = system: OVCAR-5 ovarian
[5] = system: OVCAR-4 ovarian
[6] = system: SK-OV-3 ovarian
[7] = system: IGROV1 ovarian
[8] = system: OVCAR-3 ovarian
[9] = system: HS 578T breast
[10] = system: NCI/ADR-RES ovarian

SMILES | growth [1] | growth [2] | growth [3] | growth [4] | growth [5] | growth [6] | growth [7] | growth [8] | growth [9] | growth [10]
O=C1/C(=C/c2ccc([N+](=O)[O-])cc2)COc2ccc(O)cc21 | 7.84% (active) | -16.4% (active) | 69.5% | 99% | 89.5% | 113% | 73.4% | 82.7% | 89.3% | 92.1%
O=C(Nc1cccc(-c2ccc(N3CCOCC3)nn2)c1)Nc1cccc(C(F)(F)F)c1 | 60.4% | 31.4% | 35.4% | 125% | 73.3% | 104% | 97.1% | 74.3% | 91.6% | 72.2%
O=C(Nc1ccc(OS(=O)(=O)c2ccc(F)cc2)cc1)C1CCCCCC1 | 70.2% | 78% | 93.2% | 99.7% | 98.5% | 97.5% | 118% | 96.1% | 82.4% | 82.1%
C1CCC([PH+](C2CCCCC2)C2CCCCC2[PH+](C2CCCCC2)C2CCCCC2)CC1.[Au].[CH-]1CCCCC1C1CCCC[N-]1 (stereo not given) | -3.06% (active) | -15.6% (active) | -6.1% (active) | -69.3% (active) | -5.17% (active) | -65.8% (active) | -38.6% (active) | -92.2% (active) | -5.47% (active) | 9.87% (active)
O=S(=O)(Nc1cc(Cl)ccc1Cl)c1ccc(-c2cnc(C3CC3)o2)cc1 | 16.5% | 31% | 56.2% | 72.1% | 52.5% | 52% | 39.3% | 5.34% (active) | -2.43% (active) | 26%
CCCCn1c(=O)[nH]c(N)c([C@@H]2c3c([nH]c(=O)n(CCCC)c3=O)Oc3ccc4ccccc4c32)c1=O | 9.35% (active) | 77.8% | 7.15% (active) | 92.3% | 86.2% | 85% | 1.79% (active) | -92.1% (active) | 103% | 9.83% (active)
CC1=NC2=Nn3c(c4cnn(-c5ccccc5)c4n/c3=N\N)NN2C(c2ccccc2)=C1 | 99.6% | 98.3% | 101% | 90% | 94.7% | 98% | 61.8% | 90.2% | 80.5% | 97.5%
N#CC1=C(N)Oc2c(c(=O)[nH]c3ccc(Cl)cc23)C12C(=O)c1ccccc1C2=O | 101% | 96.2% | 102% | 96.1% | 93.1% | 101% | 100% | 93.4% | 83.3% | 102%
COC1=CC(c2ccc[nH]2)=N/C1=C\c1[nH]c(C)c(CC(=O)NCc2ccccc2)c1C | -29.1% (active) | 18.4% | 19.4% | 31.5% | 46.3% | 25.7% | 38.2% | 11.1% | 24.6% | -40.7% (active)
Clc1ccc(/C=N\N=C\c2ccc(Cl)c(Cl)c2)cc1Cl | 103% | 102% | 85.7% | 66.9% | 97.9% | 87.4% | 79.5% | 119% | 106% | 77.3%
CC1(C)CC(=O)C2=C(C1)N(c1ccc(OC(F)(F)F)cc1)C(N)=C(C#N)C2c1ccc(Br)cc1F (stereo not given) | 76% | 100% | 35.8% | 87.2% | 54.9% | 61.2% | 63.2% | 58% | 23.7% | 35.3%
O=[N+]([O-])c1cccc(-c2nc3cc4nc5ccccc5[nH]c4cc3n2)c1 | 93.4% | 101% | 98.2% | 111% | 98.3% | 102% | 99.1% | 98.7% | 109% | 101%
COc1cc2c(cc1OCCCN1CCN(CCCOc3cc4c(cc3OC)C(=O)N3CC(F)(F)C[C@H]3C=N4)CC1)N=C[C@@H]1CC(F)(F)CN1C2=O | 37.5% | 5.91% (active) | 62.2% | 41.2% | 83% | 84.9% | 60.9% | 54.6% | -0.618% (active) | 111%
Cc1cc(S(=O)(=O)/N=C(\N)n2nc(C)c(C)c2C)c(SCc2ccccc2)cc1Cl | 65.8% | 26.5% | 72.8% | 90% | 63.3% | 106% | -20.8% (active) | 81% | 77.4% | 57.4%
COc1ccc(C(C)=O)cc1S(=O)(=O)Nc1c(N)nc(SC)[nH]c1=O | 103% | 96.6% | 105% | 104% | 108% | 124% | 102% | 103% | 96.9% | 103%
CSc1nc2ccccc2cc1/C=[N+](\[O-])c1ccccc1 | 22.1% | 14.5% | 39.5% | 91.1% | 70.8% | 87.3% | 77.3% | 66.9% | 74.1% | 28.5%
N#CC1=C(N)Oc2c(sc3c(Br)cccc23)C1c1ccc(Cl)cc1 (stereo not given) | 4.58% (active) | 12.6% | 23% | 26.3% | 61.2% | 27.1% | 27.2% | 0.89% (active) | 26.4% | 0.969% (active)
Cc1ccc(NC(=O)c2sc3nc(C)c(Br)c(C)c3c2N)cc1 | 81.6% | 83.3% | 39.7% | 79.1% | 11.7% | 48.9% | 51.8% | 67% | 31.8% | 51.8%
CCN(CC)CC(O)COc1c(Br)c(Br)c(Br)c2c1OC(C)(C)C2 (stereo not given) | 16.7% | 85.5% | 126% | 93.2% | 82.9% | 97.9% | 607% | 14% | -69.4% (active) | 85%
O=C(O)CCCN1C(=O)/C(=C/c2cn(-c3ccccc3)nc2-c2ccc([N+](=O)[O-])cc2)SC1=S | 33.3% | 46.8% | 44.4% | 94.3% | 64% | 59.1% | 58.3% | 61.6% | 63.6% | 43.5%
CCCCCCCCCCCCCCCCCCOc1ccccc1CC(=O)OCC[N+](C)(C)C | 11.1% | 40.9% | 5.15% (active) | 31.8% | 20% | 56.2% | -61.4% (active) | 16.5% | 17.1% | 91.3%
Cc1[nH]c(=O)[nH]c(=O)c1Br | 77.6% | 111% | 95.2% | 114% | 117% | 115% | 147% | 124% | 104% | 97.8%
O=c1[nH]c(Cc2nc3ccccc3s2)nc2cc(Br)ccc12 | 75.4% | 66.7% | 70.8% | 66.5% | 92.4% | 78.8% | 73.9% | 86.4% | 84.2% | 72.8%
C=C(CBr)[C@@H]1CC[C@]2(C(=O)O)CC[C@]3(C)[C@H](CC[C@@H]4[C@@]5(C)CCC(=O)C(C)(C)[C@@H]5CC[C@]43C)[C@@H]12 | 60% | 42.3% | 84.2% | 89.8% | 75.3% | 121% | 103% | 70.8% | 92.2% | 83.4%
